# PAFAH1B2 FP inh: blocks human PAF acetylhydrolase 1b catalytic subunit 2. inhibition, % at 3.39 µM. hit rate 1.2% among 340,000. P68402. recombinant PAFAH1B2, FP-rhodamine activity probe, fluorescence polarization;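 active = inhibition above the mean of all tested compounds plus 3 SD, cut at about 24% in these data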;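 note: 0% = enzyme with DMSO and 100% = wells lacking PAFAH1B2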
# Target sequence (P68402 whole entry, looked up): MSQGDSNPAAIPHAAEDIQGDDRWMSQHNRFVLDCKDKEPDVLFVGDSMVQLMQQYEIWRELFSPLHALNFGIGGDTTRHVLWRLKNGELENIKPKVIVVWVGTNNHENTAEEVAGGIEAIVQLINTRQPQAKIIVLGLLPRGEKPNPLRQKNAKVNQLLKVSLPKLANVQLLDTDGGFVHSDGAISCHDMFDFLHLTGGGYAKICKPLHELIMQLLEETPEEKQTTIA
# PME-1 inh: PME-1 (human) inhibition; recombinant PME-1, FP-Rh probe fluorescence polarization; inhibition, % at 5.9 µM; hit rate 0.53% among 320,000; Q9Y570;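 active = inhibition above the campaign mean of all compounds plus 3 SD, cut at about 26% in these data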;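 note: competitive labeling of PME-1 active site by serine hydrolase directed probe; 0% = PME-1 with DMSO and 100% = wells lacking PME-1 enzyme; inhibitors block probe labeling so polarization falls and inhibition rises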
# Target sequence (Q9Y570 whole entry, looked up): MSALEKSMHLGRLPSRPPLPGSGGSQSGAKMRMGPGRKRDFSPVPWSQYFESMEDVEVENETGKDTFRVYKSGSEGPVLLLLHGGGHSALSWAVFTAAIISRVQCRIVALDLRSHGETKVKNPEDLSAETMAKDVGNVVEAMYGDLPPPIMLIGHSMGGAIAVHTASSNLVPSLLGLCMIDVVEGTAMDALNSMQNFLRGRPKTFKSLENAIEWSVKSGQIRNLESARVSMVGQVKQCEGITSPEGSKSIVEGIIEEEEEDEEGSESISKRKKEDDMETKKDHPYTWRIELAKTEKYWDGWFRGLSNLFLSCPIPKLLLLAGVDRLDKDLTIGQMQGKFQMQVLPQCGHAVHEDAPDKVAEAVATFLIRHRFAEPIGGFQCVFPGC
# PAFAH1B3 inh: PAFAH1B3 (human) inhibition. Q15102. recombinant PAFAH1B3, FP-rhodamine probe, fluorescence polarization. inhibition, % at 3.39 µM. hit rate 0.28% among 340,000;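 active = inhibition above the screen-wide average of all tested compounds plus 3 SD, cut at about 25% in these data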;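 note: 0% = enzyme with DMSO only and 100% = wells lacking PAFAH1B3 protein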
# PAFAH2 FP inh: inhibitors of human PAFAH2; recombinant PAFAH2, FP-rhodamine activity probe, fluorescence polarization; inhibition, % at 3.39 µM; Q99487; hit rate 0.99% among 340,000; AID 492956;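 active = inhibition above the mean over all tested compounds plus 3 SD, cut at about 30% in these data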;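 note: inhibitors block probe labeling of enzyme so polarization drops; 0% = enzyme with DMSO and 100% = wells lacking PAFAH2 protein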
# Fam108B counter: blocks mouse Fam108B hydrolase in RBBP9 counter-screen; recombinant Fam108B, FP-Rh probe fluorescence polarization; inhibition, % at 9.51 µM; hit rate 0.33% among 300,000;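 active = inhibition above the screen mean inhibition plus 3 SD, computed separately per campaign, cut at about 18% in these data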;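 note: inhibitors lower polarization as less probe binds the enzyme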
# pPAFAH inh: pPAFAH (human) enzyme inhibition | recombinant pPAFAH, FP-rhodamine probe fluorescence polarization | inhibition, % at 3.39 µM | hit rate 1.5% among 330,000;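 active = inhibition above the mean inhibition across the screen plus 3 SD, cut at about 25% in these data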;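 note: inhibitors block binding of the rhodamine activity-based probe so polarization drops; 0% = enzyme with DMSO and 100% = wells lacking pPAFAH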
# PAFAH1B3 confirm: PAFAH1B3 (human) inhibition, confirmed; recombinant PAFAH1B3, FP-Rh activity-based probe, fluorescence polarization; hit rate 30% among 390; inhibition, % at 3.39 µM; AID 493032; shares compounds with PAFAH1B3 inh;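 active = average inhibition over triplicate runs above the hit cutoff set in the earlier primary screen, cut at about 25% in these data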;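 note: 0% = enzyme with DMSO and 100% = wells lacking PAFAH1B3 protein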
# * hit, by the source's call; . = no result given. Only some compounds are listed: those with a hit (about 2.8% of all), similar ones and a draw of the others.
SMILES,PAFAH1B2 FP inh,PME-1 inh,PAFAH1B3 inh,PAFAH2 FP inh,Fam108B counter,pPAFAH inh,PAFAH1B3 confirm
COCCSc1nc2c(c(=O)[nH]c(=O)n2C)n1CCC(C)C,8,0,7,4,-4,4,.
CCOC(=O)c1c(C)oc2c1c(C=NCCO)c(O)c1ccccc12,7,.,30*,9,.,.,12
FC(F)(F)C1=Nc2cccc3cccc(c23)N1,19,.,35*,-2,.,.,40*
COc1cc(NS(=O)(=O)c2ccc(NC(=S)NC(=O)/C=C/c3ccco3)cc2)ncn1,9,.,29*,27,.,.,17
COc1ccccc1CNC(=O)CCCC(=O)n1nc(C)c2ccccc21,2,13,0,-7,-1,0,.
NC(=S)NN=C1c2ccccc2-c2c(F)c(F)c(F)c(F)c21,-3,.,51*,6,.,.,46*
COc1cc(/C=C/C(=O)OCC(=O)NCc2ccco2)cc(OC)c1OC,2,5,2,10,1,5,.
Cc1cc(C)nc(SCC(=O)NN=Cc2ccc(C)o2)n1,1,.,-2,10,.,3,.
CC[C@@H]1C=C(C(=O)O)[C@H](c2ccc(C)cc2)N1S(=O)(=O)c1ccc(C)cc1,8,.,7,1,.,2,.
C=CCN(C)NC(=S)Nc1ccccc1,-2,1,42*,3,-2,-2,14
CC(=O)c1cccc(NC(=O)CSc2nnc(-c3ccncc3)o2)c1,-2,0,5,-3,.,-1,.
CN(C)S(=O)(=O)c1cccc(NC(=O)c2cccc(S(=O)(=O)N3CCCCCC3)c2)c1,7,.,-3,-1,.,.,.
CCc1nnc(NC(=O)c2sc3nc4cc(C)ccc4cc3c2N)s1,19,32*,27*,12,9,3,20
COC(=O)c1cc2c(n1S(=O)(=O)c1ccc(C)cc1)C(=O)C(=O)c1[nH]cc(C(=O)OCc3ccccc3)c1-2,7,.,39*,13,.,.,34*
COc1ccc(C(CNC(=O)c2ccc(NS(=O)(=O)c3cccc([N+](=O)[O-])c3)cc2)N2CCOCC2)cc1 (configuration not stated),-2,-5,13,1,-11,-5,.
O=C(Cn1c(=S)[nH]c2ccccc2c1=O)N1CCN(c2ccccc2)CC1,-14,4,26*,-25,1,7,11
COC(=O)c1ccc(COC(=O)c2ccc(CS(=O)(=O)c3ccc(C)cc3)cc2)cc1,3,0,9,-2,-1,1,.
CCCCS(=O)(=O)N1CCCC(C(=O)Oc2ccc(Cl)cc2)C1 (configuration not stated),3,2,11,-3,4,-2,.
C/C=C/C(=O)OCC(=O)Nc1ccc(OC)c(OC)c1,-2,0,6,4,0,3,.
CC(=O)N(Cc1ccc(F)cc1)C1=C(NCc2ccccc2)C(=O)c2ccccc2C1=O,11,.,42*,8,.,.,25
O=C1ON=C(c2ccccc2)/C1=C/c1ccc(O)c(O)c1,8,-9,29*,10,-3,7,47*
COCCCNC(=O)c1ccc(CS(=O)(=O)c2ccc(Br)cc2)o1,-4,9,29*,10,0,-4,8
O=C(COC(=O)c1cccc(-n2cnnn2)c1)c1ccccc1,-3,0,2,2,0,7,.
CC(C)(C)c1nnc2sc(SCC(=O)c3ccc(Cl)cc3)nn2c1=O,8,-5,27*,-2,2,1,14
O=C(CCNC(=O)c1ccc([N+](=O)[O-])cc1)NNC(=O)c1ccccc1F,3,-7,2,5,.,-1,.
SMILES,PAFAH1B2 FP inh,PME-1 inh,PAFAH1B3 inh,PAFAH2 FP inh,Fam108B counter,pPAFAH inh,PAFAH1B3 confirm
C[C@@H]1CN([C@@H](C)CO)C(=O)Cc2cc(NS(=O)(=O)c3cn(C)cn3)ccc2O[C@@H]1CN(C)C(=O)Nc1ccccc1,3,.,26*,-4,.,6,10
O=C(NNC(=O)C12CC3CC(CC(C3)C1)C2)c1ccncc1,9,3,9,-11,0,0,.
CC(C)(C)c1ccc(OCC(=O)O/N=C(\N)c2ccncc2)cc1,1,-1,3,-1,6,5,.
NS(=O)(=O)c1cccc(NC(=O)CCC(=O)c2cccs2)c1,5,3,-1,2,-1,0,.
COc1cccc(NC(=O)COC(=O)C2CC(=O)N(c3ccc(C)cc3)C2)c1 (configuration not stated),0,-1,4,4,.,11,.
O=[N+]([O-])c1c(Nc2ccc(O)cc2)cc(Cl)c2nonc12,0,21,6,7,4,11,.
Nc1nc(-c2cc(-c3ccccc3)no2)cs1,0,-5,1,8,-3,4,.
C[C@H](CO)N1C[C@H](C)[C@H](CN(C)S(=O)(=O)c2cccs2)Oc2ccc(NC(=O)Nc3ccc4c(c3)OCO4)cc2CC1=O,18,.,28*,17,.,11,12
C=CCn1c(N)c(C(=O)NCC2CCCO2)c2nc3ccccc3nc21 (configuration not stated),5,9,26*,-3,0,11,7
COc1ccc2[nH]c(C(=O)N/N=C/c3ccc(O)cc3O)cc2c1,23,.,48*,16,.,.,24
CC(C)n1cnc2c(NCc3ccccc3)cc(N[C@H](C)CO)cc21,12,.,43*,18,.,10,35*
NC(=O)c1ncn([C@@H]2O[C@H](CNCc3c(OCc4ccccc4F)ccc4ccccc34)[C@@H](O)[C@H]2O)n1,2,.,0,0,.,.,.
CNS(=O)(=O)c1cccc(C(=O)OCC(=O)Nc2ccccc2F)c1,0,4,-1,24,3,2,.
O=C1C=C(Nc2ccccc2)c2ccccc2C1=O,9,.,62*,7,.,.,30*
CCCCOc1ccc(C(=O)NCC(=O)N2CC=C(c3ccccc3)CC2)cc1,-2,2,-3,-2,-4,6,.
O=C(COC(=O)c1cc(-c2cccc3ccccc23)nc2ccccc12)NC1CCS(=O)(=O)C1 (configuration not stated),21,43*,29*,25,15,15,14
CCCN1CCCc2cc(CN)ccc21,1,7,30*,10,11,21,16
COc1ccc(NC(=O)Nc2cc(C)ccc2OC)cc1,4,5,5,7,1,6,.
O=C(COC(=O)c1ccc([N+](=O)[O-])s1)Nc1ncc(C(F)(F)F)cc1Cl,11,-2,30*,25,12,14,10
CCOc1cc(N2CCOCC2)c(OCC)cc1NC(=O)CN1C(=O)N(C)C2(CCCCC2)C1=O,16,2,1,-3,.,1,.
Cn1nc(C(C)(C)C)c(NC(=O)c2ccc(F)cc2)c1C(C)(C)C,-2,0,31*,-4,-4,1,7

# Bioassay records: PubChem BioAssay, The Scripps Research Institute Molecular Screening Center
